Assay results taken from PubChem BioAssay AID1117319 (Southern Research Institute, 2015).
Several values for one entry are separate records, joined by “and”; a condition that tells them apart may be missing. Equal entries are not always repeated. In all, about 260,000 compounds went through this assay and about 1,500 (0.58%) were called active. Roughly 5% stayed inconclusive and do not appear here.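 How the source made its calls: active means inhibition above a set limit at one or more doses, reproduced on every date tested; inconclusive means results disagree between test dates, or hit never tested in dose response; inactive means the rest.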 The list is a sample of the results. Measured potencies and affinities stand elsewhere.

Target: Virion infectivity factor (Human immunodeficiency virus type 1 group M subtype B (isolate BH10)) + Virion infectivity factor (Human immunodeficiency virus type 1 group M subtype B (isolate BRU/LAI)) + Virion infectivity factor (Human immunodeficiency virus type 1 group M subtype B (isolate PCV12)) + Virion infectivity factor (Human immunodeficiency virus type 1 group M subtype B (isolate HXB2)) + DNA dC->dU-editing enzyme APOBEC-3G (Homo sapiens) (UniProt P69720+P69721+P69722+P69723+Q9HC16)
Experiment: HIV-1 Vif–A3G interaction blockers – biochemical, TR-FRET, GST-Vif 1-94, biotin-A3G peptide, dose response retest, primary screen (AID 1117319);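 further: Vif residues 1-94 fused to GST binding biotinylated APOBEC3G peptide 110-148; 0% = full assay without inhibitor and 100% = GST in place of GST-Vif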
Settings: TR-FRET GST-Vif / biotin-A3G peptide binding; stronger effect = higher value

inhibition, inactive:
CCCCn1c(SCC(=O)NCc2ccccc2)nc2ccc(N3CCOCC3)cc2c1=O 18.7%
CCCCn1c(SCC(=O)NCCOC)nc2ccc(N3CCOCC3)cc2c1=O 32.1% and 5.24%
CCCC(=O)Nc1cc(C)c(NC(=O)Cc2ccccc2)cn1 -1.31%
Nc1c(N2CCCC2)cc(Cl)c2nonc12 22.8%
CCN(CC)c1cc(Cl)c2nonc2c1N 0.28%
CCOC(=O)N1CCN(C(=O)c2c(-c3ccccc3)noc2C)CC1 -4.55%
Cc1onc(-c2c(F)cccc2Cl)c1C(=O)NCc1ccco1 0.03%
Cc1onc(-c2c(Cl)cccc2Cl)c1C(=O)NCc1ccco1 2.61%
O=C(NCc1ccco1)c1cc(-c2ccccc2)on1 -2.43%
COc1cccc(-c2cc(C(=O)NCc3ccco3)no2)c1 2.27%
O=C(NCCCn1ccnc1)C(=O)NCC1OCCN1S(=O)(=O)c1ccccc1 (configuration not stated) 20.3%
Cc1ccc(S(=O)(=O)N2CCCc3ccccc32)cc1 3.67%
Cc1ccc(-c2sc(C(=O)NN)c(C)c2C#N)cc1 -0.1%
CCc1noc(C)c1C(=O)NC1CCCc2c1cnn2-c1cc(C)cc(C)c1 (configuration not stated) -1.36%
O=C1N[C@@H](c2ccccc2)COC(=O)[C@H](Cc2ccc(F)cc2)CC/C=C/C[C@H]1CC(=O)N(CCO)Cc1ccccc1 3.93%
COc1cccc(-c2cccc(NC(=O)C3CCN(CCCn4cccn4)CC3)c2)c1 6%
CCn1nc(C(=O)Nc2cc(Cl)ccc2-n2cncn2)c2ccccc2c1=O -6.28%
C=CCn1c(O)c(C(CC)=Nc2ccccc2NC(=O)CC)c(=O)[nH]c1=O 30.8%
C=CCn1c(O)c(C(CC)=NCc2cccnc2)c(=O)[nH]c1=O 7.28%
Cc1ccc(OCc2n[nH]c(=S)n2Cc2ccccc2)cc1 24.6%
O=C(Cc1ccccc1)Nc1ccc(N2CCN(Cc3ccccc3F)CC2)cc1 6.73%
COC(=O)C1CCN(C(=O)CCCOc2ccccc2)CC1 8.9%
CC(=O)Nc1ccc(SCC(=O)Nc2ccccc2N2CCOCC2)cc1 -9.09%
COC(=O)c1cc(C(=O)OC)cc(S(=O)(=O)Nc2ccc(Cl)c(N)c2)c1 -4.45%
C=CCN=c1scc(-c2ccccc2)n1/N=C/c1ccccn1 11.2%
COc1ccc(O)c(/C=N/n2c(-c3ccco3)csc2=Nc2cccnc2)c1 6.77%
CN=c1scc(C)n1/N=C/c1ccc2c(c1)OCO2 13.4%
Oc1ccc(/C=N/n2c(-c3ccco3)csc2=Nc2cccnc2)c(O)c1 21%
CN1CCN(CC(O)COc2ccccc2)CC1 (configuration not stated) -7.2%
CCCCNc1oc(-c2cccs2)nc1S(=O)(=O)c1ccccc1 -0.64%
CC(C)(CNC(=O)c1cccs1)CNC(=O)c1cccs1 0.17%
O=C(CSc1nccc(=O)[nH]1)NCc1ccc2c(c1)OCO2 3.96%
CCOC(=O)N1CCN(CC(O)COCCC23CC4CC(CC(C4)C2)C3)CC1 (configuration not stated) 13.8%
O=C1CCCc2c1sc1nc3n(c(=O)c21)CCCCC3 2.33%
O=c1c2c3c(sc2nc2n1CCCCC2)CCCCC3 0.94%
Nc1ncnc2c1CN(Cc1ccccc1)CC2 -5.85%
CC1(C)CC(=O)C2=C(C1)OC(N)=C(C#N)C2c1ccccc1 (configuration not stated) 3.85%
N#CC1(Nc2ccc([N+](=O)[O-])cc2)CCCC1 10.3%
CCOC(=O)C1=C(COC(=O)/C=C/c2ccc(C)o2)NC(=O)NC1C (configuration not stated) -5.28%
CCOC(=O)C1=C(COC(=O)/C=C/c2ccc(Cl)cc2)NC(=O)NC1C (configuration not stated) 2.25%
O=C(O)/C=C/c1ccccc1Oc1ccccc1 -6.82%
Cc1ccc(N=C2NC(=O)/C(=C/c3cccn3C)S2)cc1C -3.5%
COc1ccc(CCNc2cc(C)nc3c(-c4ccccc4OC)cnn23)cc1OC 3.45%
CC(C)(CO)CN1CCC(n2nccc2NC(=O)C2CCCC2)CC1 -9.4%
COc1ccc2c(c1)C(C)=CC(C)(C)N2C(=O)Nc1ccccc1 1.41%
CCNC(=O)N1c2ccc(OC)cc2C(C)=CC1(C)C 18.1%
COc1cccc(C(C#N)N2CCOCC2)c1 (configuration not stated) -0.56%
C/C(=N\NC(=O)CCc1ccc(S(=O)(=O)N2CCOCC2)cc1)c1ccc(OC(F)F)cc1 18.9%
CC(NC(=O)c1ccc(Cn2cc([N+](=O)[O-])cn2)cc1)c1ccccc1 (configuration not stated) -7.96%
O=C1C(Cl)=C(N2CCCCCC2)C(=O)N1c1ccccc1 4.82%
O=C1C(Cl)=C(N2CCOCC2)C(=O)N1c1ccc(Br)cc1 12.4%
CCOc1ccccc1C(=O)NC(C(=O)OCC(=O)NNC(=O)c1cccs1)C(C)C (configuration not stated) -2.67%
Cc1cc(NN)nc2ccc(Cl)cc12 21%
O=C(Cc1csc(Nc2nc(=S)[nH]c3ccccc23)n1)NCc1ccc(Cl)cc1 3.88%
Cc1cc(SCc2ccc(C(F)(F)F)cc2)nc(=O)[nH]1 4.23%
Clc1cccc(-c2cc3nc4c(c(NCc5ccco5)n3n2)CCCC4)c1 -4.82%
Cc1cccc(-c2cc3nc4c(c(NCc5ccco5)n3n2)CCCC4)c1 3.78%
c1coc(-c2nnc(SCc3cn4ccccc4n3)o2)c1 2.16%
Brc1ccc(CSc2nnc(-c3ccco3)o2)cc1 -2.39%
COc1ccc(-c2c(C)n([O-])c(C)c(-c3ccccc3)[n+]2=O)cc1OC -6.67%
Cc1cccc(OCc2nnc(SCC(=O)Nc3ccc(C)c(Cl)c3)o2)c1 -12%
Cc1cc(C)cc(NC(=O)CN(C)CC(=O)N(CC(C)C)c2c(N)n(CC(C)C)c(=O)[nH]c2=O)c1 1.78%
O=C(O)c1ccccc1Nc1ccccc1C(=O)O 5.44%
COc1cc(-c2ccc(NC(C)=O)c(OC)c2)ccc1NC(C)=O 1.06%
CCOc1cc(-n2nc(C)c(C#N)c2N)nc(SC)n1 -1.98%
COc1cccc(/C=C2\CCCCC2=O)c1 8.63%
CC(NC(=O)C12CC3CC(C1)CC(n1cncn1)(C3)C2)C12CC3CC(CC(C3)C1)C2 (configuration not stated) -7.08%
O=C(COC(=O)CCC(=O)N1CCOCC1)Nc1ccc(Br)cc1Br 3.75%
O=C(C1CCCN1S(=O)(=O)c1ccc(Cl)cc1)N1CCCCC1 (configuration not stated) -2.58%
CN1CCN(c2ccc(C(=O)c3ccc(F)cc3)cc2)CC1 -7.54%
O=Cc1ccc(N2CCCCC2)cc1 -6%
O=C(O)c1ccc(N2CCCCC2)cc1 8.04%
Nc1ccc(N2CCN(c3ccc(Cl)c(Cl)c3)CC2)cc1 22.2%
CCn1c(SCC(=O)NC2CC2)nnc1-c1ccccc1 -1.91%
COc1ccc(CNC(=O)c2ccccc2NS(C)(=O)=O)cc1 1.78%
C=C(C)CNC(=S)NNC(=O)c1ccncc1 -3.17%
Cc1cc(C)c(S(=O)(=O)NCCc2ccncc2)c(C)c1 -0.3%
CC(NC(N)=O)C(=O)Nc1ccc(Cl)c(S(=O)(=O)Nc2ccc(Br)cc2)c1 (configuration not stated) 10.3%
CCOc1ccc(S(=O)(=O)n2ccc(C)n2)cc1 -9.61%
CCOc1ccc(NCCC#N)cc1 -2.11%
CCOc1ccc(NC(=O)NC2CCOC(C)(C)C2)cc1 (configuration not stated) 22%
Cc1cc(C)c(NC(=O)CSc2nc3c(c(=O)n2C)SC(C)C3)c(C)c1 (configuration not stated) 3.57%
Cc1ccc(C)c(NC(=O)CSc2nc3c(c(=O)n2C)SC(C)C3)c1 (configuration not stated) 8.15%
CCC(C)N(NC(C)=O)c1nc(Cl)nc(NC(C)(C)C)n1 (configuration not stated) 7.21%
COc1ccc(/C=N/NC(=O)CN(C2=NS(=O)(=O)c3ccccc32)c2ccccc2)cc1 22.5%
CCOC(=O)C1(Cc2cccc(OC)c2)CCN(Cc2ccc(C)s2)CC1 11.4%
Cc1cc(C(C)(C)C)c(O)c(C(C)(C)C)c1 17.9%
Cc1ccc(O)c(Cc2cc(C)cc(Cc3cc(C)ccc3O)c2O)c1 -3.64%
COc1ccc(OC)c(-c2[nH]nc3c2C(c2ccco2)C(C#N)=C(N)O3)c1 (configuration not stated) 17.4%
CC(=O)Nc1ccc(S(=O)(=O)Nc2nc3ccc([N+](=O)[O-])cc3s2)cc1 0.77%
O=C(NNC(=O)c1cc(-c2ccco2)nc2ccccc12)c1ccccc1 14%
O=C(Nc1cccc(S(=O)(=O)NC2=NCCC2)c1)c1cc(-c2ccccn2)nc2ccccc12 -2.06%
COc1ccc(-c2cc(C(=O)NCC3CCCO3)c3ccccc3n2)cc1 (configuration not stated) -7.4%
O=C(NCC1CCCO1)c1cc(-c2ccncc2)nc2ccccc12 (configuration not stated) -2.45%
O=C(NC1CC1)c1cc(-c2ccccn2)nc2ccccc12 -3.96%
O=C(Nc1cccc(S(=O)(=O)NC2=NCCC2)c1)c1cc(-c2ccco2)nc2ccccc12 -0.28%
CN(CCc1ccccn1)S(=O)(=O)c1ccc(F)cc1 1.96%
